Percent Effect data for eleven compounds are collected here from ChEMBL document CHEMBL3988442, “University of Dundee, Small-Polar-MMV Screening Library” (2021).

For some of these results: Results with a measured potency or affinity are listed apart.

Holding throughout (parameters): scale not given: direction of the effect not stated beside the values
In assay [1] the target is Protein translocase subunit SecA (Escherichia coli (strain K12)) (UniProt P10408). In words: Assay to Identify E. coli SecA ATPase Inhibitors. The format is functional. The note with it: 30 µM.
The target of assay [2] is T1, Ubiquitin-activating enzyme e1, putative (Leishmania donovani (strain BPK282A1)) (UniProt E9BSI1).
T1 sequence (whole entry): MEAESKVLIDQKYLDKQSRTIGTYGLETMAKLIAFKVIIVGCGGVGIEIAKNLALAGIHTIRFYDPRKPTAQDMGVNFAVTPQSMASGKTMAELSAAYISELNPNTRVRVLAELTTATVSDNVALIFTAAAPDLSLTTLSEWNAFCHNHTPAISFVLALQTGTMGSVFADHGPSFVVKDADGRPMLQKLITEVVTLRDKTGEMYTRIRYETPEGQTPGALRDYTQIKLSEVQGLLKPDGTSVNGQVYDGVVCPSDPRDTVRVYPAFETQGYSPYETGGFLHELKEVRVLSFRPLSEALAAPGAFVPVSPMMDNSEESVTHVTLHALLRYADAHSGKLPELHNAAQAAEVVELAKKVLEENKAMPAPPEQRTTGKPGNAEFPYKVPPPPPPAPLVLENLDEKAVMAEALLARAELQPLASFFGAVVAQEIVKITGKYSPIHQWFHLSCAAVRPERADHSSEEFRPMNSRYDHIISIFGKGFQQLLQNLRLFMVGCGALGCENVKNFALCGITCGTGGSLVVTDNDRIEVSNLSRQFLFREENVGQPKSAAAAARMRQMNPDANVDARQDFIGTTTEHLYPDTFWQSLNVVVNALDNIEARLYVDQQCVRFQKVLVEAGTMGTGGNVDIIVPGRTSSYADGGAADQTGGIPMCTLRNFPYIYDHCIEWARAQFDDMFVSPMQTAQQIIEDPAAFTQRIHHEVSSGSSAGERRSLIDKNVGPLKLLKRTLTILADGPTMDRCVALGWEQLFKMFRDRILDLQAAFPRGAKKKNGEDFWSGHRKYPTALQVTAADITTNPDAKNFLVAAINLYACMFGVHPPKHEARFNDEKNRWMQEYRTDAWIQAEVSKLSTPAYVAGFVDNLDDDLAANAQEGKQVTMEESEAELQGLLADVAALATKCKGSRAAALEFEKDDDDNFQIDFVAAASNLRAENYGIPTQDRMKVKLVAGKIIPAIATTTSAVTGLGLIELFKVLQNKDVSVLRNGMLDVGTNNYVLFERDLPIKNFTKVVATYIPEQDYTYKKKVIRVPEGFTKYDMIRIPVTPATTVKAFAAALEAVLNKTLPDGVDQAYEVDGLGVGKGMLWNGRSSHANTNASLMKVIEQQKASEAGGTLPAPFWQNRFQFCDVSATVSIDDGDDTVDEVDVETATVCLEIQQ
Description: Leishmania donovani Ubiquitin Activating Enzyme (LdE1). The format is functional. The note with it: 30 µM.

Assay [3] addresses AMP-activated protein kinase, AMPK (Homo sapiens) (UniProt P54646+O43741+P54619+Q9UGJ0+Q9Y478+Q13131+Q9UGI9). Description: AMP-dependent Kinase enzyme assay. An in vitro enzyme assay that detects ADP turnover that is directly proportional to AMPK activity. This uses naive AMPK that is activated during the assay with MK-8722. In kind it is functional. The note with it: 30 µM.
Assay [4] addresses Sialic acid-binding Ig-like lectin 9 (Homo sapiens) (UniProt Q9Y336). Description: Hs-Siglec9 ALPHAscreen SOP 20170721. The following applies: 10 µM.
A further assay has as its system Trypanosoma cruzi. Description: Trypanosoma cruzi phosphomannomutase and mannose-1-phosphate guanylyltransferase assay. In kind it is functional. The note with it: 10 µM.
The target of assay [5] is T2, Arginase-2, mitochondrial (Homo sapiens) (UniProt P78540).
T2 sequence (whole entry): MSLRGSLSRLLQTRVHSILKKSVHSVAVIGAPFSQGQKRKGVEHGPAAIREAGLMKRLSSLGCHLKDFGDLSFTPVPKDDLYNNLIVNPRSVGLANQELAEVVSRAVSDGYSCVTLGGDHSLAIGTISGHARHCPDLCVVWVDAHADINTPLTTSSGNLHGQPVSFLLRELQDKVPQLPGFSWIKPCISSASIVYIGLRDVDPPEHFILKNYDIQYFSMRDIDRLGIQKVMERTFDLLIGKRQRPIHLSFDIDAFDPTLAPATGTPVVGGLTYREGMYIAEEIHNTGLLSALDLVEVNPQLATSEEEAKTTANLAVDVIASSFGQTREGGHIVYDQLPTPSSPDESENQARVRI
Description: in vitro enzyme assay to detect the production of urea directly proportional to the activity of Arginase II. Further: in the data most compounds retested in dose-response had high values. In kind it is functional. The note with it: 33.3 µM.

The target of assay [6] is T3, Proteasome subunit beta (Trypanosoma cruzi) (UniProt O96673).
T3 sequence (whole entry): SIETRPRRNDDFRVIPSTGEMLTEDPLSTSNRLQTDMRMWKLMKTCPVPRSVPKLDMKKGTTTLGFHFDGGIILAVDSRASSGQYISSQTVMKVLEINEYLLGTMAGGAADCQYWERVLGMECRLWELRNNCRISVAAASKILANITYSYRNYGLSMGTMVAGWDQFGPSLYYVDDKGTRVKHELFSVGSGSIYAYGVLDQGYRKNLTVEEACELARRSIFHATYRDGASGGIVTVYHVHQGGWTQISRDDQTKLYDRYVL
In words: Trypanosoma cruzi proteasome chymotrypsin-like activity (TcProtChymo) assay. Further: in the data most compounds retested in dose-response had high values. The format is functional. The following applies: 9.37 µM.

The species named for another assay is Homo sapiens. Description: To identify inhibition of the IFN signalling (Jak-Stat) pathway via expression of an eGFP reporter gene under the control of an IFN-stimulated response element (ISRE) containing MxA promoter. The format is functional. The following applies: 30 µM.
In assay [7] the target is T4, Tyrosyl-tRNA synthetase, putative (Trypanosoma cruzi (strain CL Brener)) (UniProt Q4DSP6).
T4 sequence (whole entry): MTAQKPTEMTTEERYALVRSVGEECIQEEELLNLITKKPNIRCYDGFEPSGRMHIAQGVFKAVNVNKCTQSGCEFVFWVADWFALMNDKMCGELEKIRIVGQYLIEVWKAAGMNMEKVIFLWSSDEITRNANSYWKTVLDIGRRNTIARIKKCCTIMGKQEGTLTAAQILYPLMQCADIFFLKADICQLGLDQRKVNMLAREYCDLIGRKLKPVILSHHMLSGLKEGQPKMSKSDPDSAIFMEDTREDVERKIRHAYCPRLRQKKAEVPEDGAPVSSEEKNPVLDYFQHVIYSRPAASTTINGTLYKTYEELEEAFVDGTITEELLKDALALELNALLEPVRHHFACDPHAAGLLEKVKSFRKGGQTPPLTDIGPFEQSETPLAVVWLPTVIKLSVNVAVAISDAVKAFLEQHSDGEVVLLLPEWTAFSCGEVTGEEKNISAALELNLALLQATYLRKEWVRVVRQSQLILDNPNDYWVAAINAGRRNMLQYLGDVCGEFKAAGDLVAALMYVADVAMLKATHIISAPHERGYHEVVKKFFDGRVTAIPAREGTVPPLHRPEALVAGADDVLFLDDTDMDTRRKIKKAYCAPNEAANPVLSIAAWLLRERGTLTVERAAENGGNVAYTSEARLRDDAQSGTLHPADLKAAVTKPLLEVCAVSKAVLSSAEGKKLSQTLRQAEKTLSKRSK
In words: Trypanosoma cruzi tyrosyl tRNA synthetase (TcYRS) _High Tyrosine SOP. Further: in the data most compounds retested in dose-response had high values. The format is functional. The following applies: 30 µM.

The target in assay [8] is T4, Tyrosyl-tRNA synthetase, putative (Trypanosoma cruzi (strain CL Brener)). In words: Trypanosoma cruzi tyrosyl tRNA synthetase (TcYRS) SOP. The format is functional. The note with it: 30 µM.
Assay [9] deals with Chromo domain-containing protein 1 (Saccharomyces cerevisiae (strain ATCC 204508 / S288c) (Baker's yeast)) (UniProt P32657). Description: ScCHD-1 Enzyme Inhibition Assay. Further: in the data most compounds retested in dose-response had high values. In kind it is functional. The note with it: 30 µM.
Chain of Chromo domain-containing protein 1 (Saccharomyces cerevisiae (strain ATCC 204508 / S288c) (Baker's yeast)) (P32657 whole entry, the tested form may be a part): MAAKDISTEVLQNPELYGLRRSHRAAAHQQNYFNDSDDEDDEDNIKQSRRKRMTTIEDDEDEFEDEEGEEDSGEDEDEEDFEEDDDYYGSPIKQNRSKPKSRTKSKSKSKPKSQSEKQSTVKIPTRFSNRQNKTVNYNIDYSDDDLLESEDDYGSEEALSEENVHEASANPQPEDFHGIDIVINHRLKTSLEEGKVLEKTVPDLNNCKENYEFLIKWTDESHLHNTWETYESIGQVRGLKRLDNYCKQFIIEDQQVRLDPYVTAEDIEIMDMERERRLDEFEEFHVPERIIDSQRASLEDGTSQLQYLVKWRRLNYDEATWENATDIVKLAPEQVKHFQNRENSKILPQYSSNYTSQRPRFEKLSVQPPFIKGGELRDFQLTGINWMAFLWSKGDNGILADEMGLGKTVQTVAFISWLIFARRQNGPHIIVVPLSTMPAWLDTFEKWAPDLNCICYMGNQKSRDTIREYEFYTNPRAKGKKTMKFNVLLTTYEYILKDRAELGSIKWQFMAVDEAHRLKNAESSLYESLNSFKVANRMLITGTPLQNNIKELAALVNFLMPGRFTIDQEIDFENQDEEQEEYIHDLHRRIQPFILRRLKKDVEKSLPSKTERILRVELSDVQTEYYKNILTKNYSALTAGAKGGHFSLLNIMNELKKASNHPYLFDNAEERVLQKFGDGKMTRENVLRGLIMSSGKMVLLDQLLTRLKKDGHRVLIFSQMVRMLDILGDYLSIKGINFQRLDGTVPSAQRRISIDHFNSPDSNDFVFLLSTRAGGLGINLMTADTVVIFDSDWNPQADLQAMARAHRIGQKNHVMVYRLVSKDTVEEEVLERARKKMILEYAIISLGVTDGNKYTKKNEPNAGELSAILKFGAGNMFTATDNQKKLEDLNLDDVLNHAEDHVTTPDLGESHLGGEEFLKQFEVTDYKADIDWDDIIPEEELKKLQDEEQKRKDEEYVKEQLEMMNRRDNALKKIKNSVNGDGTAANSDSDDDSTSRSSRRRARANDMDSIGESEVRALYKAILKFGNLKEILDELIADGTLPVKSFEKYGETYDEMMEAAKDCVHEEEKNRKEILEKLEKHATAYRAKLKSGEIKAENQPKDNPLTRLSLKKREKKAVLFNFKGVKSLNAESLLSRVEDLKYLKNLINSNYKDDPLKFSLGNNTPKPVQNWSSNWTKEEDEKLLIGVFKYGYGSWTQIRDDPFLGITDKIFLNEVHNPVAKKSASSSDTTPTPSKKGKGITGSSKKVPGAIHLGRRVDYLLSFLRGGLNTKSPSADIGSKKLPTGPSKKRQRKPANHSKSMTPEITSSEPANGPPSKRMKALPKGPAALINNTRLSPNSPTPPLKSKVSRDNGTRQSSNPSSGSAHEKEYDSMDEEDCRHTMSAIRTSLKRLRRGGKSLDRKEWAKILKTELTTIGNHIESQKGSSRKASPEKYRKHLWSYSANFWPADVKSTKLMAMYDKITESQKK

Chain of Sialic acid-binding Ig-like lectin 9 (Homo sapiens) (Q9Y336 whole entry): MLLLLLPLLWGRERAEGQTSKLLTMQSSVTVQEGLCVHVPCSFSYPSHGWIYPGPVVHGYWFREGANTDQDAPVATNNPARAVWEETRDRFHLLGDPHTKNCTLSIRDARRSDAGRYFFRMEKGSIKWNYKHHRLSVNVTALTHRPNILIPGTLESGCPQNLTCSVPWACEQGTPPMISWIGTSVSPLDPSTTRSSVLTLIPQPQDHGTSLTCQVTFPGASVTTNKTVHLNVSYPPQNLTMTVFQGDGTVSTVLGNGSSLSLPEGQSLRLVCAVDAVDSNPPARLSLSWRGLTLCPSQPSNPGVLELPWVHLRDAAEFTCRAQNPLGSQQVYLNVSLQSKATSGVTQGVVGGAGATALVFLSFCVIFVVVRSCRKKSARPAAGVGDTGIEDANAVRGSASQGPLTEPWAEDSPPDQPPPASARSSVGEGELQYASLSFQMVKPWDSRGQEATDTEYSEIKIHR
Chain of Protein translocase subunit SecA (Escherichia coli (strain K12)) (P10408 whole entry): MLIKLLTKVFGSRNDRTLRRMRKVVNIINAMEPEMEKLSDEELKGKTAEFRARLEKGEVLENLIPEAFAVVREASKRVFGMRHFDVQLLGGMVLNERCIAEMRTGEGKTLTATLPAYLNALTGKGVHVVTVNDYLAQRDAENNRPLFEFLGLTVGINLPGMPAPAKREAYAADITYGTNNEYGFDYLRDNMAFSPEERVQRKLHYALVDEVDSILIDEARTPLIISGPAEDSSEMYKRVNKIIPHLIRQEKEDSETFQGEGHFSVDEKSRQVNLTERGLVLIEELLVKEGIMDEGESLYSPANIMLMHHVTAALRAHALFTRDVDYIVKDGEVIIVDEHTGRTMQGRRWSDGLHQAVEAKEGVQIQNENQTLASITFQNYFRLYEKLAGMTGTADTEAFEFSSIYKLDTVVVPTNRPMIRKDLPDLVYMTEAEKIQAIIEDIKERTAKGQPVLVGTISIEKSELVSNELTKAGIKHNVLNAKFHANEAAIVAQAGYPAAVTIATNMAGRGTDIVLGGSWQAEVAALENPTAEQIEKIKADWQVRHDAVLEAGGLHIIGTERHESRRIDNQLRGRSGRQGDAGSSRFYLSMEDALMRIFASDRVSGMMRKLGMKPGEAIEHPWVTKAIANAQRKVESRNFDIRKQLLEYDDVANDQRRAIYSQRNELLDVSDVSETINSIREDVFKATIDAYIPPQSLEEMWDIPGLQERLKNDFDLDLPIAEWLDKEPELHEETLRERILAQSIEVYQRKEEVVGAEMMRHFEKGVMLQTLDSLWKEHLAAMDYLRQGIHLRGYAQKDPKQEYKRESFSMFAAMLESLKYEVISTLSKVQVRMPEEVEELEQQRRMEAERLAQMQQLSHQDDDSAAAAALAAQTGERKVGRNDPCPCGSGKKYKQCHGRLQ

In the case of `CCCNCc1cc2c(C)cc(C)cc2n2c(=O)n(C)nc12`, the Percent Effect in [1] is -5.13%; in assay [2], 4.05%; in assay [3] it was 11%; in assay [4], 0.45%; with Trypanosoma cruzi it was 4.94%; in [5], 9.05%. In addition, the Percent Effect was 5.62% in [6]; 16.2% in the assay listed under Homo sapiens; 4.3% in assay [7]; 3.9% in [8]; -20% in assay [9].

On to `CCn1ncc2c1C(COC)CN(Cc1ccc(OC)cc1)C2` (stereo unspecified), for which the Percent Effect in assay [1] is -1.81%; in [2], 5.41%; in assay [3], -4.68%; in [4], 14.4%; in the assay with Trypanosoma cruzi it was 2.44%; in assay [5], 0.744%. The Percent Effect in [6] is 3.35%; in the assay listed under Homo sapiens, 40%; in [7] it was 2.15%; in assay [8] it was 6.17%; in [9] it was -11.4%.

Regarding `Cc1cccc(-c2nc(CN3CCc4cnc(C)nc4C3)no2)c1`, the Percent Effect is -6.65% in [1]; 7.79% in assay [2]; 64% in assay [3]; 10.5% in [4]; 0.374% in the assay on Trypanosoma cruzi; 1.42% in assay [5]. Also, the Percent Effect in assay [6] was 0.169%; in the assay listed under Homo sapiens it was -1.99%; in assay [7] it was 10.7%; in assay [8], 9.76%; in assay [9], -4.89%.

On to `COCc1nn(C(C)C)c2c1CCN(Cc1cccs1)C2`, for which the Percent Effect in assay [1] is -0.481%; in [2], 11%; in assay [3] it was 1.5%; in [4], 8.32%; in the assay with Trypanosoma cruzi, 0.198%; in assay [5] it was -0.798%. Further, the Percent Effect in assay [6] was 12.4%; in the assay listed under Homo sapiens it was -11.8%; in assay [7] it was 7.29%; in assay [8] it was 16.1%; in [9] it was -1.6%.

Regarding `CCNC(=O)N1CCCC(c2noc(CC)n2)C1` (stereo unspecified), the Percent Effect is -3.36% in [1]; 13% in [2]; 3.81% in [3]; 9.2% in assay [4]; 4.6% in the assay on Trypanosoma cruzi; 3.16% in assay [5]. The Percent Effect in [6] is 5.09%; in the assay filed under Homo sapiens, 7.39%; in assay [7] it was 5.71%; in assay [8], 11.8%; in assay [9], -13.2%.

As to `Cc1nc(C)c(C(=O)N2CCCC2c2nnc3n2CCCCC3)s1` (stereo unspecified), the Percent Effect in assay [1] was -2.68%; in assay [2], 13.5%; in assay [3] it was -4.05%; in assay [4] it was 1.58%; in the assay on Trypanosoma cruzi, 0.586%; in [5], 5.42%. The Percent Effect in [6] is 14.3%; in the assay listed under Homo sapiens, 3.62%; in [7], 11.9%; in [8], 11%; in [9] it was -0.436%.

Take `Cc1nc(C)c(CNC(=O)NC(c2nnc3n2CCC3)C(C)C)s1` (stereo unspecified): the Percent Effect is -6.15% in assay [1]; 0% in assay [2]; -0.521% in assay [3]; 1.26% in assay [4]; -4.1% in the assay on Trypanosoma cruzi; -2.08% in [5]. Further, the Percent Effect in assay [6] is 12.8%; in the assay listed under Homo sapiens it was 8.88%; in assay [7], 5.94%; in [8] it was 11%; in assay [9] it was -0.921%.

Take `Cc1cc(C)n(CC2CCCN2CCCS(=O)(=O)N(C)C)n1` (stereo unspecified): the Percent Effect in assay [1] is -1.98%; in assay [2], 16.2%; in assay [3] it was -6.22%; in [4], 14%; in the assay with Trypanosoma cruzi, 5.99%; in [5] it was 11.9%. Moreover, the Percent Effect is 13.6% in assay [6]; 8.21% in the assay listed under Homo sapiens; 4.76% in [7]; 19.5% in assay [8]; -4.54% in [9].

As to `c1cnn(CC2CN(Cc3nc(-c4ccsc4)no3)CCO2)c1` (stereo unspecified), the Percent Effect was -2.55% in assay [1]; 10.5% in assay [2]; -2.23% in assay [3]; 16.5% in assay [4]; -1.13% in the assay on Trypanosoma cruzi; 0.766% in assay [5]. For the same compound, the Percent Effect is -2.34% in [6]; 6.35% in the assay listed under Homo sapiens; 1.47% in assay [7]; 9.76% in assay [8]; 0.902% in assay [9].

Turning to `CC(C)CCN1CCN(Cc2nc(C3CC3)no2)CC1`, the Percent Effect is -7.83% in assay [1]; -2.7% in [2]; 1.67% in assay [3]; -0.524% in [4]; 1.17% in the assay on Trypanosoma cruzi; -0.417% in [5]. For the same compound, the Percent Effect in assay [6] is 9.38%; in the assay listed under Homo sapiens it was 2.9%; in assay [7], 2.97%; in assay [8] it was -3.66%; in assay [9] it was -0.984%.

For the compound `CC(C)(C)C(=O)N1CCC(c2nc(O)cc(-c3ccccn3)n2)CC1`, the Percent Effect in assay [1] was -0.499%; in assay [2], 12.2%; in assay [3], 8.91%; in assay [4], -7.12%; in the assay on Trypanosoma cruzi it was -0.79%; in assay [5], -5.34%. For the same compound, the Percent Effect in assay [6] was 12%; in the assay listed under Homo sapiens it was 11.1%; in [7] it was 2.15%; in assay [8] it was 1.3%; in assay [9] it was -8.6%.
